Shown are actives, neighbours in structure and some others; about 1% of the full set was active somewhere.
CR mimetic SO – caloric restriction mimetics inhibiting age-related superoxide in yeast; S. cerevisiae aged cells, superoxide DHE fluorescence; hits give low values; superoxide response (% of plate mean), % at 10 µM; actives 0.18% (n = 330,000);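 active = superoxide response under a set limit, about three screen SD below normal, cut at about 65% in these data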;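 also: yeast aged for seven days with compound at 30 °C before DHE staining; 100% = average MFI of all compound-treated wells on the plate with controls excluded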
iPSC survival up – enhancers of human iPSC single-cell survival | hiPSC single-cell survival, ATPlite luminescence; 100% = ROCK inhibitor wells, 0% = DMSO | survival enhancement, % at 20 µM | actives 0.044% (n = 360,000) | AID 602274; in the data active = survival enhancement above about 18%;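 also: cells exposed to compounds for 16 hours before the ATP read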
V-ATPase pHluor – alters yeast V-ATPase proton transport; S. cerevisiae, pHLuorin cytosolic pH fluorescence; response, % at 10 µM; actives 0.37% (n = 350,000); in the data active = response mostly above about 7.3%, no sharp cut-off; inactive = mostly below about 5.4%; also: actives read high
CTSL1 counter – blocks F. hepatica cathepsin L1 in PFM18AAP counter-screen | inhibition, % at 5.96 µM | recombinant F. hepatica cathepsin L1, Z-Leu-Arg-MCA fluorescence | actives 0.49% (n = 300,000) | AID 1906;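 active = inhibition above the mean of all tested compounds plus 3 SD, set per screening campaign, cut at about 17% in these data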;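 also: 0% = plate median of test compound wells and 100% = 1 µM Z-Phe-Ala-diazomethylketone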
* = called active by the depositor; x = not tested or not shown.

SMILES | CR mimetic SO | iPSC survival up | V-ATPase pHluor | CTSL1 counter
COc1ccccc1Nc1cc2cc(Br)ccc2c(=O)[nH]1 | 107.5 | 6.8 | -0.3 | 47.4*
O=C(/C=C/c1ccco1)NCc1ccccn1 | 99.0 | 2.2 | -0.8 | 16.7*
O=C(CCCc1cccs1)Nc1nccs1 | 96.6 | -0.2 | 3.2 | -4.0
CCCc1cc2c(cc1NC(=O)c1ccccc1C)OCO2 | 99.8 | 0.4 | 1.5 | 0.7
CC1CCCN(C2=C(Cl)C(=O)N(c3cccc(Cl)c3)C2=O)C1 (stereo not given) | 95.8 | 2.1 | 0.1 | 3.4
O=[N+]([O-])c1ccc(/C=N\NS(=O)(=O)c2ccc(F)cc2)o1 | 111.7 | -0.1 | 0.2 | 20.1*
CCSc1nnc(NC(=O)c2cccc(S(=O)(=O)N(C)c3ccccc3)c2)s1 | 96.0 | 0.4 | -0.7 | 1.5
O=C(NCc1ccccc1)C1CCN(S(=O)(=O)c2ccc(N3CCCC3=O)cc2)CC1 | 87.7 | 0.0 | -1.2 | 17.2*
CCCCN(C=O)c1c(CC)nc2c(OCc3ccc(S(C)(=O)=O)cc3)cccn12 | x | -0.6 | x | x
Cc1ccccc1NC(=O)c1c(C)nn(-c2ccccc2)c1Cl | 89.2 | 0.1 | -4.9 | 1.8
O=C(COC(=O)/C=C/c1ccco1)NC1CCCCC1 | 99.9 | 1.1 | 1.3 | x
COc1ccc(CN2CCN(C(=O)C3CCC(CNS(=O)(=O)c4ccc(C)cc4)CC3)CC2)c(OC)c1OC (stereo not given) | 93.2 | -1.2 | -12.0 | 3.4
Cc1ccc(-c2csc(C(C#N)=C3CCCC3)n2)cc1 | 106.5 | -2.0 | -4.3 | -2.1
O=C(CCl)Nc1cccc(Oc2ccccc2)c1 | 120.5 | -1.0 | 1.2 | 42.6*
O=C1OCCN1C(=O)[C@H]1[C@H](c2ccc(Cl)cc2)C(c2ccc(F)cc2)=NN1c1ccc(Br)cc1 | 94.5 | -2.8 | -0.5 | x
Oc1oc(-c2ccco2)nc1C=Nc1cccc(Cl)c1 | 96.1 | -1.4 | -6.4 | 36.5*
CCN(CC)C1=CC2=CC(=C(C#N)C#N)CCC2CC1 (stereo not given) | 134.0 | -1.0 | 219.1* | 4.4
CCOc1cc(C2Nc3ccccc3NC3=C2C(=O)CC(C)(C)C3)ccc1O (stereo not given) | 94.2 | -0.3 | -2.8 | 2.9
CCCc1cc(Nc2cccc(OCC)c2)n2ncnc2n1 | 98.2 | -0.2 | -1.6 | 5.4
COc1ccc(CN2CCNC(=O)C2CC(=O)N2CCCN(C(C)=O)CC2)c(OC)c1 (stereo not given) | 172.9 | -0.5 | 2.5 | -0.5
CCCSc1nc(N2CCOCC2)c2c(c1C#N)CC(C)(C)SC2 | 107.8 | 22.6* | 2.7 | -6.8
Cc1cc(NC(=O)COC(=O)C2CC(=O)N(c3ccc(Cl)cc3)C2)no1 (stereo not given) | 101.3 | 0.0 | 15.7* | -15.6
Cn1ncc(S(=O)(=O)Cc2ccccc2)c(Cl)c1=O | 97.1 | 4.1 | 19.2* | 3.3
CC(OC(=O)c1ccc(=O)n(Cc2ccccc2)n1)C(=O)Nc1cccc(Cl)c1 (stereo not given) | 97.6 | -0.4 | 1.6 | 16.8*
CC1=CC(=O)c2c(O)ccc(O)c2C1=O | 158.3 | x | x | 18.5*
SMILES | CR mimetic SO | iPSC survival up | V-ATPase pHluor | CTSL1 counter
O=C(c1cccc(S(=O)(=O)N2CCOCC2)c1)N1CCN(c2ccccc2)CC1 | 93.1 | -1.4 | 0.1 | x
CNc1ccc(-c2ccccc2CO)cn1 | x | 0.1 | x | x
Cc1[nH]c2ccccc2c1-c1csc(NC(=O)CN2CCOCC2)n1 | 97.6 | 0.1 | 1.7 | 11.0
CC(C)C12CN3CC(C(C)C)(CN(C1)C3c1ccccc1O)C2=O (stereo not given) | 98.6 | 21.3* | -3.4 | -3.2
CCCN(CCC)C(=O)CC(c1ccccc1)c1ccco1 (stereo not given) | 103.3 | -0.5 | 0.8 | 41.1*
O=C1C(Cl)=C(N2CCOCC2)C(=O)N1c1ccccc1Cl | 99.3 | -1.8 | -3.8 | 16.5
CCn1c(=S)[nH]c2c(c1=O)C(C)(C)Cc1ccccc1-2 | x | 0.2 | 13.0* | x
CCOC(=O)c1cc([N+](=O)[O-])c([N+](=O)[O-])cc1NC(C)=O | 94.3 | -3.0 | 14.6* | -4.2
NC(=O)c1ccc(Nc2nc(C(N)c3ccccc3Cl)cs2)cc1 (stereo not given) | x | 27.8* | x | x
CC1(C)CC(O)CC(C)(C)N1CC(O)COCc1ccccc1 (stereo not given) | 75.2 | 1.0 | -1.6 | -0.9
CC(=O)c1ccc(NC(=O)CSc2nnc3ccc(-c4ccccn4)nn23)cc1 | 105.5 | 1.2 | -56.1 | 3.4
CCOC(=O)c1sc(=NC(=O)c2ccc(F)cc2)n(C)c1C | 93.7 | 0.0 | 0.1 | -0.6
O=C(c1cccc(S(=O)(=O)N2CCOCC2)c1)N1CCN(c2ccc(F)cc2)CC1 | 87.8 | 0.5 | 17.7* | -0.3
CNS(=O)(=O)c1cccc(C(=O)OCc2csc(-c3ccccc3)n2)c1 | 115.8 | -0.7 | 1.8 | 0.1
COC(=O)CN1C(=O)COc2ccc(Cl)cc21 | 97.7 | 0.6 | 4.1 | 4.5
CCOc1cccc2cc(C(=O)N3CCOCC3)c(=O)oc12 | 94.1 | 0.4 | -0.9 | -0.3
Cc1cc(C)c2c(N)c3ccccc3nc2n1 | 98.6 | 8.0 | 3.2 | -1.0
Cn1c(=O)c2c(-c3ccccc3)n(-n3cnnc3)cc2n(C)c1=O | 89.1 | -1.8 | -4.3 | 24.6*
Cc1ccc(OCC(=O)Nc2sc3c(c2C#N)CC(C)(C)NC3(C)C)cc1 | 86.1 | -0.6 | 13.1* | 3.2
Cc1cccc(C(=O)n2c(=S)nc3ccccn32)c1 | 87.3 | -7.0 | -1.3 | 1.1
CCCCN(C)C1=CC2=CC(=C(C#N)C#N)CCC2CC1 (stereo not given) | 112.4 | -0.6 | 291.4* | 0.9
CSc1ncc(Cl)c(C(=O)Nc2ccccc2[N+](=O)[O-])n1 | 101.7 | -0.8 | -0.2 | -0.6
COC(CNC(=O)c1ccc(CS(=O)(=O)c2c(Cl)cccc2Cl)o1)OC | 102.0 | 0.9 | -2.2 | -1.4
COC(=O)C(C)N(C#N)c1nc(NC(C)C)nc(SC)n1 (stereo not given) | 97.9 | -3.2 | 3.1 | 32.0*
COC(=O)CN(C#N)c1nc(NC(C)C)nc(NC(C)C)n1 | 107.9 | 6.0 | 2.9 | 69.2*
O=C(CSc1nccc(=O)[nH]1)N1N=C2/C(=C/c3ccco3)CCCC2C1c1ccco1 (stereo not given) | 104.4 | 0.4 | 0.3 | 17.2*
COCCn1c(=NC(=O)c2sc3ccccc3c2Cl)sc2cc(S(N)(=O)=O)ccc21 | 82.0 | 0.3 | 4.2 | 21.8*
COc1nc(N)nc(NC(=O)c2cccs2)c1N=O | 79.0 | 0.0 | -0.7 | 50.3*
Cc1nc2nc(CCNS(=O)(=O)c3ccc(Cl)cc3)cn2nc1C | 119.8 | 0.4 | 13.3* | 30.1*
CSCCC(NC(=O)OCc1ccccc1)C(=O)NCc1cccnc1 (stereo not given) | 91.3 | -0.4 | 3.9 | x

Assay outcomes deposited in PubChem by several laboratories.
